# Only some compounds are listed: those with a hit (about 2.8% of all), similar ones and a draw of the others.
# Pol kappa inh: qHTS for Inhibitors of Polymerase Kappa; 0.53% of 400,000 active; AID 588579, 2011; purified Pol kappa, fluorescent DNA synthesis assay, 10 min; DNA polymerase kappa (Homo sapiens), Q9UBT6; Potency, µM (top dose mostly 107 µM), inactives show top-dose activity, negative = inhibition, usual class: inhibitors; note: potency is the fitted concentration of half-maximal effect; % is set by controls: 0 for no effect and ±100 for the full control effect
#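 Fluorescent qHTS in 1536-well format: enzyme (10 nM) and compound sat 15 min at room temperature before 50 nM substrate (final) was added. Signal taken at 0 and 10 min; no-enzyme buffer wells were negative controls.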
# PI5P4Ka inh: qHTS for Inhibitors of phosphatidylinositol 5-phosphate 4-kinase (PI5P4K). Phosphatidylinositol 5-phosphate 4-kinase type-2 alpha (Homo sapiens), P48426. PI5P4Kalpha enzyme, ADP-Glo luminescence, 60 min; stronger effect = lower value. max response, %. 1.2% of 330,000 active. AID 652105, 2013; active = max response of -50% or lower; inconclusive = between -30% and -50%; inactive = -30% or higher; note: value at the top dose of about 77 µM; % is set by controls: 0 for no effect and ±100 for the full control effect
#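 Reactions run in 0.038 M HEPES pH 7.4, 0.28 mM EGTA, 0.1% CHAPS and 5% DMSO, with PI5P4Kalpha, substrate, compound and 5 microM ATP final, one hour at room temperature. Readout is ADP-Glo luminescence.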
# Pol iota inh: qHTS for Inhibitors of Polymerase Iota | DNA polymerase iota (Homo sapiens), Q9UNA4 | Pol iota fluorescent replication assay, 10 min | Potency, µM (titrated, usually from 115 µM), without a hit: top-dose activity, negative = inhibition, actives largely listed as inhibitors | 1% of 390,000 active | AID 588590, 2011; note: potency is the fitted concentration of half-maximal effect
#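 Fluorescent replication assay read twice, at 0 min and 10 min after adding 50 nM (final) substrate. Enzyme (10 nM) and compounds were first incubated 15 min at room temperature; enzyme-free buffer wells were negative controls.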
# POLH inh: qHTS for Inhibitors of Polymerase Eta. recombinant Pol eta, fluorescent DNA replication assay. Potency, µM (series often up to 114 µM), for inactives: at the top dose activity change, negative = inhibition, usual class: inhibitors. AID 588591, 2011. 1.2% of 390,000 active; note: potency is the fitted concentration of half-maximal effect; % is set by controls: 0 for no effect and ±100 for the full control effect
# Target sequence (Q9Y253 whole entry, looked up): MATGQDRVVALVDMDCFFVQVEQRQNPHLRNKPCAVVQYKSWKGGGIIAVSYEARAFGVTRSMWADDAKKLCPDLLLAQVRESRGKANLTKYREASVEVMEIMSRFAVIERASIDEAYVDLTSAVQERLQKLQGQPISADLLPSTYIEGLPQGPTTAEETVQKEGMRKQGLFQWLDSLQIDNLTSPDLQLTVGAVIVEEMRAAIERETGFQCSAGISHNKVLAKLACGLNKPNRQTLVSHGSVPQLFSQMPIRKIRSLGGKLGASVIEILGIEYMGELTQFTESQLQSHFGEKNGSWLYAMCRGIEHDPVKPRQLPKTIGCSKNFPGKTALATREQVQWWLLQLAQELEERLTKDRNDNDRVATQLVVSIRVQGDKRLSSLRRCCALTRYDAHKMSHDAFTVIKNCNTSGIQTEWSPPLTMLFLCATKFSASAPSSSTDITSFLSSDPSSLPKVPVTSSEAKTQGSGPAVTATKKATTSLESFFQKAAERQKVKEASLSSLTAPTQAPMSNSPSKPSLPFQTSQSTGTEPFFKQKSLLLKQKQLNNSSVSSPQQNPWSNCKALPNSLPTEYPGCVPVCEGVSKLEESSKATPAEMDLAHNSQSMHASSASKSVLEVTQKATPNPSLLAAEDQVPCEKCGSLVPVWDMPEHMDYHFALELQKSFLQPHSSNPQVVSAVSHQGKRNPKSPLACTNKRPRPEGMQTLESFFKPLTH
#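 Fluorescent replication assay: 50 nM final substrate added after a 15 min room-temperature compound preincubation with 10 nM enzyme. Signal taken at 0 min and again at 10 min.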
# POLB inh: qHTS Assay for Inhibitors of DNA Polymerase Beta | P06746 | Pol beta primer extension/strand displacement, fluorescence kinetic | Potency, µM (doses to about 114 µM), for the others: at the top dose activity change, negative = inhibition, actives largely listed as inhibitors | 1.3% of 340,000 active | AID 485314, 2010; note: potency is the fitted concentration of half-maximal effect; % is set by controls: 0 for no effect and ±100 for the full control effect
#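 Curves were derived by four-parameter Hill fits of normalized qHTS data. The kinetic fluorescent primer-extension read was taken at 0 and 10 min after 50 nM substrate, following a 15 min room-temperature preincubation of 10 nM enzyme with compounds.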
# FEN1 inh: qHTS Assay for the Inhibitors of Human Flap endonuclease 1 (FEN1); P39748; Potency, µM (titrated, usually from 114 µM), without a hit: at the top dose activity change, negative = inhibition, hits mostly inhibitors; Recombinant FEN1 flap cleavage, fluorescence, 15 min; AID 588795, 2011; 0.35% of 390,000 active; note: potency is the fitted concentration of half-maximal effect; % is set by controls: 0 for no effect and ±100 for the full control effect; nearly all actives have a fitted effect of over 65% in size
#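 Concentration–response screening of FEN1 (10 nM): 15 min compound preincubation at room temperature, reaction started with 50 nM substrate and read at 0 and 15 min. Corrected, normalized data were fitted by a four-parameter Hill equation.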
# * marks the source's active call; other numbers are inactive results; ? = inconclusive; . = no result shown; ! = repeats disagree; [ ] = remark or other dose. Unless noted, calls come from the whole dose curve; as a rule, active = well fitted curve in the direction sought with a large enough effect; inconclusive = small, poorly fitted or top-dose-only effect, or another doubt; inactive = no such curve, though single readings can be large; an effect the other way counts as inactive or inconclusive.
SMILES,Pol kappa inh,PI5P4Ka inh,Pol iota inh,POLH inh,POLB inh,FEN1 inh
CCOc1cccc2cc(-c3nnc(Nc4ccc(F)c(Cl)c4)s3)c(=O)oc12,-6%[60.1 µM],.,30%,-9%,30%,-4%
COc1ccccc1/C=C/C(=O)c1cc(Br)ccc1OC(=O)c1ccco1,-23%,3,-6%,4%,.,-5%
Cc1ccccc1NC(=O)c1sc2nc3c(c(-c4ccco4)c2c1N)CCC3,-20%,-16,?,?,16%,11%
Cc1ccc(OCC(=O)NNC(=O)c2cc3ccccc3o2)cc1C,?,9,?,?,28µM*,1%
c1ccn2c(c1)nc1c2nc2ccccn21,-9%,.,-2%,-17%,16%,?
CCN(CC)CCNC(=O)C(=O)NCC(c1cccnc1)N1CCN(c2ccc(F)cc2)CC1 (centres undefined),-6%,.,49%,-14%,-1%,23%
CCC(Cn1nnc2ccccc2c1=O)NC(=O)Nc1ccccc1Cl (centres undefined),8%,.,-26%,4%,30%,9%
O=C(O)CCc1ccc(-c2ccc(Br)cc2)o1,?,.,40µM*,-3%,28%,9%
C=CCc1cccc(/C=C/c2cc(=O)c3ccccc3[nH]2)c1O,-15%,-3,?,?,40µM*,-12%
COc1cc(Nc2ncc3c(n2)CCN(Cc2cc(Br)cs2)C3)cc(OC)c1,2%[60.1 µM],.,3%,.,-4%,-3%
CCNc1ncc2nc(-c3ccc(Cl)cc3)c(=O)n(CCC#N)c2n1,1%[60.1 µM],.,.,.,.,.
Cc1nc2ccccc2n1CCc1nc2c3ccccc3nc(SCC(=O)NCc3ccco3)n2n1,-7%,8,?,?,40µM*,-17%
COc1ccc2c(c1)Cc1sc(NC(=O)c3cccc(Cl)c3)nc1-2,-8%[60.1 µM],.,10µM*,-16%,1%,-5%
CCOC(=O)c1ccc2nc(C(F)(F)F)[nH]c(=O)c2c1,-2%,-57*,-7%,-16%,-3%,26%
N#Cc1ccc2c(c1)C[C@]1(c3ccsc3)Oc3c(c(=O)oc4ccc(F)cc34)C2O1,.,.,.,.,11µM*,.
Cc1ccc2oc(-c3cc(NC(=O)c4ccco4)ccc3Cl)nc2c1,?,.,?,-14%,-11%,79µM*
Cc1oc2c(c1C(=O)Nc1ccc(Cl)cc1F)C1=NCCN1C=N2,0%,.,4%,-10%,3%,-6%
CC[n+]1c(/C=C(\C)OC)sc2ccccc21,-4%,1,11%,-6%,9%,6%
COc1cc(-c2noc(-c3ccc(N4CCCCC4)c([N+](=O)[O-])c3)n2)cc(OC)c1OC,-31%,.,-28%,-20%,45µM*,-5%
COc1ccc(CCNC(=O)c2cc3c(=O)n4ccccc4nc3n(C3CCCCC3)c2=N)cc1,2%,5,17%,-11%,0%,-19%
CCOc1ccccc1NC(=O)Cn1cc(C(=O)c2ccc(Cl)cc2)c(=O)c2ccc(C)nc21,-2%,.,-4%,4%,-6%,4%
CC1=C(C(=O)OCc2ccccc2)C(c2ccc3ccccc3c2)NC(=O)N1CCCC(=O)O (centres undefined),8%,-101*,?,4%,?,4%
CCCCCCCCCCCCOC(=O)N1CCN(/[N+]([O-])=N/Oc2ccc([N+](=O)[O-])cc2[N+](C)=O)CC1,3%,.,35%,.,.,3%
Cc1ccc(C)c(CNC(=O)CN2C(=O)CSc3ccc(S(=O)(=O)N(C)C)cc32)c1,-13%,.,-12%,0%,-17%,-1%
Cc1coc2cc3oc(=O)c4c(c3cc12)CCC4,.,.,.,.,-26%,.
SMILES,Pol kappa inh,PI5P4Ka inh,Pol iota inh,POLH inh,POLB inh,FEN1 inh
CCOc1ccc(CCNC(=O)c2cnc3sc(N4CCCCCC4)nn3c2=O)cc1,-1%,.,89µM*,-12%,-9%,-1%
CCCCCCCCCC[N+](C)(C)CC/C=C1/c2ccccc2Sc2ccc(Cl)cc21,-2%,19,56%,-17%,40µM*,?
CC(=O)OCc1nc2sc3c(c2c(=O)[nH]1)CCCC3,-4%,0,8%,8%,16%,5%
CC1COC(=O)C(NNc2ccc(Cl)c(Cl)c2)=N1 (centres undefined),-11%,-1,?,-9%,2%,21%
Cc1ccc(/C=N/Nc2nncn2N)cc1,-2%,0,0.89µM*,-6%,9%,1%
N#Cc1ccccc1Cn1c(=O)n(CCCC(=O)NCc2ccccc2Cl)c(=O)c2ccccc21,-60%,.,89µM*,-10%,1%,1%
CC(C)(O)c1ccc2c(c1)CCC1C(C)(C(=O)O)CCCC21C (centres undefined),-39%,-17,?,?,40µM*,-16%
Cc1ccc(C)c(S(=O)(=O)N2CCCOC2CNC(=O)C(=O)NCc2ccc3c(c2)OCO3)c1 (centres undefined),-8%,0,-12%,-16%,1%,1%
O=C(C=Cc1ccccc1Cl)c1ccccc1,-17%,2,?,?,.,-4%
O=c1[nH]c(=O)n(C2CC(O)C(CO)O2)cc1F (centres undefined),-9%[60.1 µM],.,.,.,.,.
C/C(=N/NC(N)=S)c1cc2ccc(O)cc2oc1=O,-15%,?,?,-15%,18%,12%
COc1ccc2[nH]c(O)c(N=NC(=O)Cc3cccs3)c2c1,-40%,-69*,?,32µM*,?,-16%
CC1=C(C(=O)OCC(Cl)(Cl)Cl)N2C(=O)C(NC(=O)Cc3ccccc3)C2SC1 (centres undefined),-12%,5,76%,8%,2%,0%
CCc1nc2ccc(C(=O)N(CC)CC(=O)Nc3c(F)cccc3F)cc2nc1CC,-45%,-6,?,35µM*,.,0%
COc1cccc(NC(=O)Cn2nnc(-c3nc(-c4ccccc4)no3)c2N)c1,-11%[60.1 µM],.,89µM*,-4%,18µM*,-5%
Oc1cc(CNC2CCCCC2)c(O)cc1CNC1CCCCC1,79µM*,-53*,?,?,.,-7%
CCOC(=O)c1ccc(NC(=O)CN(C)S(=O)(=O)c2ccc(Br)s2)cc1,-14%,26,156%,?,-16%,-12%
Cn1c(=O)c(C#N)c(-c2ccc(F)cc2)c2cc(C(=O)c3cc(Cl)cc(Cl)c3O)cnc21,-52%,?,?,40µM*,?,-8%
O=C(CSc1nnnn1-c1ccccc1)NC(=O)NCc1ccco1,?,-60*,20µM*,8.9µM*,40µM*,-7%

# Compound activity deposited in PubChem by National Center for Advancing Translational Sciences (NCATS).
